# The whole screen tested about 2,300 compounds, of which about 20 (0.9%) were called active. This excerpt belongs to a sample that is enriched for actives. A number with no mark means an inactive call.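 Rule for the calls: active = mean percent activation across replicates above the counterscreen hit cutoff of 9.17%; inactive = the rest.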
# Target: Glucose-dependent insulinotropic receptor (Homo sapiens) (UniProt Q8TDV5)
# Assay: GPR119 activators in beta-arrestin cells, confirmation, counter-screen for GPR151 activator project, cell-based, PathHunter beta-arrestin, luminescence, set 2 (AID 1508607);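 note: 0% = median of sample wells and 100% = wells given EA reagent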
# Conditions: 90 min, at 11.2 µM, stronger effect = higher value
# Sequence of Glucose-dependent insulinotropic receptor (Homo sapiens) (Q8TDV5 whole entry, looked up): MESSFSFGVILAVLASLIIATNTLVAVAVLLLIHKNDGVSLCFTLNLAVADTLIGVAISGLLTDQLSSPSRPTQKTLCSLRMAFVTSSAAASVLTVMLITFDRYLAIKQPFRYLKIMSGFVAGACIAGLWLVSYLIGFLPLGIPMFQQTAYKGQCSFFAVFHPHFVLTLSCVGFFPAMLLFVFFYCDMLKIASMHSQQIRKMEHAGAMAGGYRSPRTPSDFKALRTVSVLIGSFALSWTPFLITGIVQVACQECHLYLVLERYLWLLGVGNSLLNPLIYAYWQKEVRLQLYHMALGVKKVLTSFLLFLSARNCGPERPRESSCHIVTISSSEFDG
row,Structure (SMILES),activation
1,COC(=O)C1=C(N)n2c(s/c(=C\c3ccc(Cl)cc3)c2=O)=C(C(=O)OC)C1c1ccc(Cl)cc1 (stereo not given),-5.44%
2,CCOc1ccc(/C=C2\SC(=S)N(CC(=O)Nc3ccc(O)cc3)C2=O)cc1,-3.84%
3,Cc1ccc(C)c(N2CCN(C(=O)c3ccc(S(=O)(=O)c4ccc(Br)cc4)c([N+](=O)[O-])c3)CC2)c1,4.42%
4,COc1ccc(OC)c(-n2c(O)c(/C=C3\C=CC=N3)c(=O)[nH]c2=O)c1,1.81%
5,COc1ccc(CCn2c(-c3ccc(Cl)cc3)csc2=Nc2ccc(F)cc2)cc1OC,0.18%
6,CC(C)CC(=O)NCC1CCC2(CCN(Cc3ccccc3F)CC2)O1 (stereo not given),2.66%
7,Cc1ccn2c(-c3csc(Nc4ccccc4)n3)c(C)nc2c1,-1.87%
8,CC1Oc2cccnc2N(Cc2cccc(C#N)c2)C1=O (stereo not given),0.9%
9,Cc1csc(CNC(=O)CC2C(=O)NCCN2Cc2ccc(F)cc2Cl)n1 (stereo not given),3.99%
10,COc1cc(/C=C/C(=O)c2ccc(F)cc2)cc(OC)c1OC,0.62%
11,COc1ccc(-n2ncc3c(Nc4ccc(C(C)C)cc4)ncnc32)cc1,9.19% (active)
12,O=S(=O)(NCCC12CC3CC(CC(C3)C1)C2)c1cccc2nsnc12,0.9%
13,COC(=O)C1=C(N)Oc2c(oc(CO)cc2=O)C1c1c(Cl)cccc1Cl (stereo not given),0.48%
14,O=C(O)c1ccc(CN(Cc2ccc(Cl)cc2)C(=S)Nc2ccc(Oc3ccccc3)cc2)cc1,-1.29%
15,CC(C)c1ccccc1OCC(=O)Nc1ccccc1Cl,-0.8%
16,CCOc1ccccc1CNCc1c(C(=O)O)c(C)n(Cc2cccc(Cl)c2)c1C,-3.17%
17,CCOC(=O)c1c(NC(=O)CSc2c[nH]c3ccccc23)sc2c1CCCCC2,4.28%
18,Fc1ccc(-c2cnc3ccc(NCCCN4CCOCC4)nn23)cc1Cl,2.09%
19,N#CC1=C2SCN(Cc3ccccc3)CN2C(=O)CC1c1cccc(F)c1 (stereo not given),-1.21%
20,O=C(Nc1ccccc1C(F)(F)F)c1cnn2c(C(F)(F)F)cc(-c3ccco3)nc12,-0.72%
21,COc1cc2nc(SCC(N)=O)n3nc(CCn4nc(C)cc4C)nc3c2cc1OC,1.45%
22,Cc1ccc(Nc2nc(Cl)nc(N3CCOCC3)n2)cc1Cl,-1.69%
23,CCCCCCCCCCCCCC/C(C(=O)O)=C(\C)C(=O)O,-2.17%

row,Structure (SMILES),activation
1,CCOC(=O)N1CCN(C(=S)Nc2ccc(C)cc2)CC1,2.12%
2,Cn1ccnc1C(=O)C1CCCN(C(=O)CCc2nnc(-c3ccccc3)o2)C1 (stereo not given),2.54%
3,COc1cc(NC(=O)c2onc(C)c2Cl)cc(OC)c1OC,-1.44%
4,COC(=O)c1cn(-c2ccccc2)nc1-c1ccc(F)cc1,0.06%
5,O=c1oc2ccc3ccccc3c2cc1-c1nnc(Nc2ccc(Oc3ccc4ccccc4c3Cl)c(Cl)c2)s1,0.97%
6,O=C(Cn1c(=O)oc2ccccc21)Nc1cccc(C(F)(F)F)c1,3.85%
7,CCC(=O)Nc1ccc(NC(=O)CSc2nc3c(c(=O)n(C)c(=O)n3C)n2C)cc1,-0.37%
8,O=C(CCCn1c(=O)[nH]c2ccccc2c1=O)NC1CCCC1,-1.75%
9,COc1ccc(-c2noc(CCC(=O)Nc3ccc(C)c(C)c3)n2)cc1,1.95%
10,O=C(NCc1ccco1)c1ccc2ccccc2c1,1.88%
11,COc1ccc(-n2ncc3c(Nc4cc(OC)ccc4OC)ncnc32)cc1,4.1%
12,Cc1ccc2c(c1)c(=O)c1ccccc1n2CC(=O)Nc1cccc(Cl)c1C,-2.08%
13,CCC(=O)N1CCN(c2ccc(NC(=O)C(C)(C)C)cc2)CC1,0.46%
14,CCCCOc1ccc(C(=O)Nc2c3c(nn2-c2cccc(Cl)c2)CSC3)cc1,5.97%
15,COc1cc(/C=N/NC(=O)CCCC(=O)N/N=C/c2ccc(O)c(OC)c2)ccc1O,-0.52%
16,Cc1cc(/C=C2/C(=N)N3C=CSC3=NC2=O)c(C)n1-c1ccc(Cl)cc1,-1.56%
17,CCc1c(C)sc(NC(NC(=O)C(C)C)(C(F)(F)F)C(F)(F)F)c1C#N,-0.12%
18,Cn1cc(SCC(=O)Nc2ccccc2C(F)(F)F)c2ccccc21,3.59%
19,COc1ccc(NC(=O)N2CCC(CN3CCc4ccccc4C3)CC2)cc1,-2.3%
20,Cc1cc(Nc2ccc3c(c2)OCO3)nc(Nc2ccc(N3CCOCC3)cc2)n1,1.65%
21,Cc1cccc(N2CCN(C(=O)c3ccc(S(=O)(=O)c4ccc(F)cc4)c([N+](=O)[O-])c3)C(C)C2)c1 (stereo not given),14.7% (active)
22,C/C(=N/NC(=O)CNC(=O)c1ccccc1F)c1cccc([N+](=O)[O-])c1,-2.45%
23,CCc1ccc(C2CC(c3ccccc3)Nc3nc(N)nn32)cc1 (stereo not given),3.26%

row,Structure (SMILES),activation
1,CC(C)OCCCNC(=O)CN(c1ccc(OCc2ccccc2)cc1)S(C)(=O)=O,-1.63%
2,O=C(COc1ccc(Cl)cc1Cl)Nc1c2c(nn1-c1ccc(F)cc1)CSC2,3.41%
3,CCOC(=O)c1cc(-c2ccccc2)sc1NC(=O)c1ccc(OC)c(OC)c1,-1.86%
4,COc1ccc(C[C@H](N)C(=O)N[C@@H]2[C@@H](CO)OC(n3cnc4c(N(C)C)ncnc43)[C@@H]2O)cc1 (stereo not given in full),-4.23%
5,CC1CCC(=NNC(=O)c2ccccc2O)CC1 (stereo not given),-3.51%
6,CC(C)c1onc(C(=O)NC2CCCCC2)c1[N+](=O)[O-],-2.5%
7,COc1ccccc1C(=O)COC(=O)C1(C)CC1(Cl)Cl (stereo not given),5.89%
8,COc1ccc(/C(C)=N/NC(=O)C(C)Nc2ccc(Cl)cc2)cc1 (stereo not given),-2.32%
9,O=C(Nc1cc(C(F)(F)F)ccc1Cl)c1ccc(C(=O)C(=O)c2ccccc2)cc1,6.45%
10,COC(=O)c1ccccc1NC(=O)c1cc2ccccc2oc1=O,2.29%
11,COc1cc(S(=O)(=O)N2CCN(c3ccc(C)c(C)c3)CC2)ccc1F,1.41%
12,C=CCNc1nnc(-c2cc3c(CO)cnc(C)c3oc2=O)s1,-2.69%
13,COc1ccc(C2C(C(=O)OCCc3ccccc3)=C(C)NC3=C2C(=O)CCC3)cc1O (stereo not given),3.23%
14,Cc1cccc(Cn2c(=O)c3ccccc3n3nncc23)c1,3.36%
15,CCOC(=O)c1nnn(CC(=O)Nc2cccc(C)c2)c1C(=O)OCC,1.6%
16,Cc1ccc(OC(C)c2nc(-c3ccc(OCC(N)=O)cc3)no2)cc1C (stereo not given),8.62%
17,CCn1c(SC(C)C(=O)OC)nc2c(c1=O)SC(C)C2 (stereo not given),-0.05%
18,c1ccc(Oc2nc(NC3CC3)c3ncn(-c4ccsc4)c3n2)cc1,10.5% (active)
19,COc1ccc(N2CCN(c3ncnc4sc(C(=O)N5CCC(C(N)=O)(N6CCCCC6)CC5)c(C)c34)CC2)cc1,0.57%
20,Cc1ccc(-n2nc3c(c2NC(=O)C2(c4ccc(Cl)cc4)CCCC2)CSC3)cc1,3.08%
21,COc1ccc(NS(=O)(=O)c2ccc(NC(=S)NC(C)=O)cc2)cc1,3.81%
22,O=C(c1cccc(S(=O)(=O)N2CCOCC2)c1)N1CCCc2ccccc21,-5.28%
23,COc1ccc(Br)cc1CNC(=O)Cc1c(C(=O)O)[nH]c2ccccc12,4.16%

row,Structure (SMILES),activation
1,CCC(C(=O)N1CCOCC1)n1c2ccccc2c2cn[nH]c(=O)c21 (stereo not given),-3.25%
2,COc1cc(C2CC(=O)N3CN(C4CCCCC4)CSC3=C2C#N)cc(OC)c1OC (stereo not given),-2.01%
3,CCc1ccc(NC(=O)Cn2nnc(C(=O)OC)c2C(=O)OC)cc1,-0.08%
4,O=C(CNc1ccccc1)N/N=C/c1cc([N+](=O)[O-])ccc1O,-3.89%
5,CC(C)(C)NC(=S)Nc1cccc(F)c1,6.02%
6,CCOC(CNc1ncnc2sc(C)c(C)c12)OCC,0.97%
7,COc1ccc(CCNc2cc(C)nc(Nc3ccc(-n4ccnc4)cc3)n2)cc1,6.54%
8,CC(=O)Cc1nsc(Nc2cccc(Cl)c2C)n1,6.59%
9,COc1ccc(CNC(=O)C(NS(=O)(=O)c2ccc3c(c2)oc(=O)n3C)C(C)C)cc1 (stereo not given),-0.7%
10,CC(C)C1Nc2c(O)cc(Cl)c([N+](=O)[O-])c2C2C=CCC21 (stereo not given),10.3% (active)
11,CN1CCN(c2cc(-c3cn[nH]c3)ccc2NC(=O)Cc2cccc(Cl)c2)CC1,11.6% (active)
12,COc1ccc(O)c(C2=Nc3ccccc3N=C(c3ccc([N+](=O)[O-])cc3)C2)c1,-1.11%
13,O=C(CN1C(=O)C(c2ccccc2)=NC12CCCC2)Nc1ccccc1,-0.92%
14,CC(=O)c1ccc(N2CCN(C(=O)c3cc4c(C)nc5ccccc5c4o3)CC2)cc1,0.66%
15,CSC1=NCCN1C(=O)COc1ccc2ccccc2c1,-1.84%
16,O=C1CCCN1CCCNc1nc(-c2cccc(Cl)c2)c2c(n1)-c1ccccc1OC2,-1.27%
17,CCc1c(C(=O)N2CCN(c3cccc(Cl)c3)CC2)[nH]c(C)c1C(C)=O,20.1% (active)
18,COc1ccc(-c2nc(-c3ccc(NC(=O)c4ccc(Br)o4)cc3)no2)cc1OC,14.8% (active)
19,CCOc1ccccc1NC(=S)N(CCOC)C(C)c1ccccn1 (stereo not given),-1.68%
20,CCC(CC)C(=O)Nc1nnc(SCC(=O)Nc2cc(C(F)(F)F)ccc2Cl)s1,1.93%
21,Cc1ccc(NC(=O)CN(C)S(=O)(=O)c2ccc(Br)cc2)cc1Cl,4.66%
